Experimental data published in PubChem BioAssay.
Active and inactive are the calls of the source.

Experiments:
[1] = small molecules captured by biotinylated probe aFSTL3 – biochemical, small-molecule microarray, fluorescence 635/667, stem cell growth factor project, primary screen (AID 1064); conditions: higher = more signal;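 further: measures binding of the biotinylated anti-FSTL3 antibody to printed compounds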
[2] = binders from COS7 lysate, DM2A8 probe, primary screen, torsin A project, cell lysate, small-molecule microarray, fluorescence 635/667 (AID 1065); conditions: higher = more signal, COS7 lysate expressing mutant human TOR1A
[3] = small molecules captured by biotinylated probe aFGF2 – biochemical, small-molecule microarray, fluorescence 635/667, stem cell growth factor project, primary screen (AID 1067); conditions: higher = more signal;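 further: measures binding of biotinylated aFGF2 protein to printed compounds on slides; z-score merges feature fluorescence and signal-to-noise across triplicate slides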
[4] = small molecules captured by biotinylated probe aFGF10 – biochemical, small-molecule microarray, fluorescence 635/667, stem cell growth factor project, primary screen (AID 1071); conditions: higher = more signal;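 further: score merges 667 nm spot intensity and signal to noise from triplicate slides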
[5] = molecular target: Neurogenic locus notch homolog protein 2 (Homo sapiens) (UniProt Q04721); assay: small molecules binding Notch2 protein – biochemical, small-molecule microarray, 635 nm fluorescence, stem cell growth factors, primary screen (AID 1073); conditions: higher = more signal
[6] = molecular target: Pro-neuregulin-1, membrane-bound isoform (Homo sapiens) (UniProt Q02297); assay: small molecules binding neuregulin-1 protein – biochemical, small-molecule microarray, fluorescence 635/667, psychiatric disease protein project, primary screen (AID 1075); conditions: NRG1 binding, 635 nm fluorescence, higher = more signal;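 further: score combines 667 nm spot fluorescence with signal to noise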
Chain of Pro-neuregulin-1, membrane-bound isoform (Homo sapiens) (Q02297 whole entry, looked up, the tested form may be a part, canonical isoform): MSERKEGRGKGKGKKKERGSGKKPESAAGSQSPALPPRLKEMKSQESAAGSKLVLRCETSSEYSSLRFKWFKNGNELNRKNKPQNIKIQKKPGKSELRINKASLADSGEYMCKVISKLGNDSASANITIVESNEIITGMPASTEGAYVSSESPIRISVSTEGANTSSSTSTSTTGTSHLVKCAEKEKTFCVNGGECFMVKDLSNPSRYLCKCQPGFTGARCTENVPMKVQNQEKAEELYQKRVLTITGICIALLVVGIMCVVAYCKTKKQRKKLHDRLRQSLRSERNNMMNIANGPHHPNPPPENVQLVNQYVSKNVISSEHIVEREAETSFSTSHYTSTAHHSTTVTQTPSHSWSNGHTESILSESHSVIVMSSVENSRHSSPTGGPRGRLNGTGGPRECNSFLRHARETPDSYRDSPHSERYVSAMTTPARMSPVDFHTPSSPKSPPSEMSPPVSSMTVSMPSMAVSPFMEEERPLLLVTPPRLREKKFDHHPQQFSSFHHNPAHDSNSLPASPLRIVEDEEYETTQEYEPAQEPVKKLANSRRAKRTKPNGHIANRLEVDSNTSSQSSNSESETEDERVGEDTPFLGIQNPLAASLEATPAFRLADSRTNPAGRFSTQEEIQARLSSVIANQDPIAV

[7] = tested on: Neuregulin-1 EGF-like domain; assay: small molecules binding NRG1 EGF domain – biochemical, small-molecule microarray, 635 nm fluorescence, primary screen (AID 1081); conditions: higher = more signal;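 further: binding of the protein to compounds printed on small-molecule microarray slides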
[8] = FRG1 expression reporter modulators in myotubes – cell-based, C2C12 myotubes, firefly/Renilla luciferase, luminescence, FRG1 inhibition for FSHD, primary screen (AID 1084); conditions: FRG1 promoter luciferase, higher = more signal, called active from +8 up or from −8 down
[9] = small molecules captured by biotinylated probe aFST – biochemical, small-molecule microarray, fluorescence 635/667, stem cell growth factor project, primary screen (AID 1086); conditions: higher = more signal;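 further: score merges 667 nm fluorescence with signal-to-noise of each printed compound spot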
[10] = binders of probe aHhip on microarray, primary screen, stem cell growth factor project, biochemical, small-molecule microarray, fluorescence 635/667 (AID 1087); conditions: higher = more signal;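 further: score merges spot fluorescence at 667nm with spot signal to noise ratio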
[11] = tested on: PRMT1 (protein arginine N-methyltransferase 1); assay: small molecules binding arginine methyltransferase PRMT1 – biochemical, small-molecule microarray, 635 nm fluorescence, primary screen (AID 1088); conditions: higher = more signal;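 further: binding of Prmt1 protein to compounds spotted on small-molecule microarray slides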
[12] = growth effects on S. cerevisiae YJM789 – YJM789 clinical isolate, OD600, 24 h, basal, primary screen (AID 1089); conditions: higher = more signal, called active from +8 up or from −8 down;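 further: growth of clinical yeast isolate S. cerevisiae YJM 789 seeded 1000 cells per well; test concentration not given here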
[13] = S. pombe growth modifiers, basal conditions – strain 972, OD600, 24 h, no modulator, primary screen (AID 1090);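 further: basal condition with compound alone and no growth modifier present; test concentration not given here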; conditions: S. pombe 972 growth, higher = more signal, called active from +8 up or from −8 down
[14] = budding yeast growth modifiers under rapamycin – strain BY4716, OD600, 96 h, primary screen (AID 1091); further: test concentration not given here; conditions: S. cerevisiae BY4716 + rapamycin, higher = more signal, called active from +8 up or from −8 down
[15] = molecular target: Torsin-1A-interacting protein 2 (Homo sapiens) (UniProt Q8NFQ8); assay: small molecules binding lysate-expressed LULL1 – cell lysate, human LULL1 lysate, 635/667 nm fluorescence, primary screen (AID 1092); conditions: small-molecule microarray, hLULL1 lysate binding, 635 nm fluorescence; higher = more signal;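 further: probe is lysate of COS7 cells overexpressing human LULL1; score merges per-feature 667 nm fluorescence with signal-to-noise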
Chain of Torsin-1A-interacting protein 2 (Homo sapiens) (Q8NFQ8 whole entry, looked up): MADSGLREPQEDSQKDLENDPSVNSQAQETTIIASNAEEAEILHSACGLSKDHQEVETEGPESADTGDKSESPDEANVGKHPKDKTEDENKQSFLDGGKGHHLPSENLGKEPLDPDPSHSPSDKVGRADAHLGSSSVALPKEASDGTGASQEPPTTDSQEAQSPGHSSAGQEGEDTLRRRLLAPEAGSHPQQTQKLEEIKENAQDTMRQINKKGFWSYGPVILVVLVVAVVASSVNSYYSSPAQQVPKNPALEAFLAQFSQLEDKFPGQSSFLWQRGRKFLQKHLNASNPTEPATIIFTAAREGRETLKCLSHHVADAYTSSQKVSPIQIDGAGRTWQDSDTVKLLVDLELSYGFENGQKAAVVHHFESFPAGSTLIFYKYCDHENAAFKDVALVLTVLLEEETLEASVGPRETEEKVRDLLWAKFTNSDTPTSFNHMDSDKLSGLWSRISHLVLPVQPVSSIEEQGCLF

[16] = optical density change of DRC41 E. coli – strain DRC41, OD650, 24 h, E. coli filamentation project, primary screen (AID 1093);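 further: MC1000 strain lacking acrAB efflux and sulA so SOS filamentation is blocked; test concentration not given here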; conditions: E. coli DRC41 growth, higher = more signal, called active from +8 up or from −8 down
[17] = probe aLefty2 binding to arrayed compounds – biochemical, biotinylated probe, 635/667 nm fluorescence, primary screen (AID 1094); conditions: small-molecule microarray, higher = more signal;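 further: score merges spot fluorescence near 667 nm with spot signal-to-noise ratio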
[18] = tested on: Noggin (protein binding on small-molecule microarray); assay: small molecules binding Noggin protein – biochemical, 635/667 nm fluorescence, primary screen (AID 1095); conditions: 635 nm fluorescence, higher = more signal;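 further: score merges 667 nm feature fluorescence with signal to noise over triplicate slides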
[19] = molecular target: Neurogenic locus notch homolog protein 3 (Homo sapiens) (UniProt Q9UM47); assay: small molecules binding NOTCH3 protein – biochemical, 635/667 nm fluorescence, primary screen (AID 1096); conditions: small-molecule microarray, 635 nm fluorescence, higher = more signal
Chain of Neurogenic locus notch homolog protein 3 (Homo sapiens) (Q9UM47 whole entry, looked up): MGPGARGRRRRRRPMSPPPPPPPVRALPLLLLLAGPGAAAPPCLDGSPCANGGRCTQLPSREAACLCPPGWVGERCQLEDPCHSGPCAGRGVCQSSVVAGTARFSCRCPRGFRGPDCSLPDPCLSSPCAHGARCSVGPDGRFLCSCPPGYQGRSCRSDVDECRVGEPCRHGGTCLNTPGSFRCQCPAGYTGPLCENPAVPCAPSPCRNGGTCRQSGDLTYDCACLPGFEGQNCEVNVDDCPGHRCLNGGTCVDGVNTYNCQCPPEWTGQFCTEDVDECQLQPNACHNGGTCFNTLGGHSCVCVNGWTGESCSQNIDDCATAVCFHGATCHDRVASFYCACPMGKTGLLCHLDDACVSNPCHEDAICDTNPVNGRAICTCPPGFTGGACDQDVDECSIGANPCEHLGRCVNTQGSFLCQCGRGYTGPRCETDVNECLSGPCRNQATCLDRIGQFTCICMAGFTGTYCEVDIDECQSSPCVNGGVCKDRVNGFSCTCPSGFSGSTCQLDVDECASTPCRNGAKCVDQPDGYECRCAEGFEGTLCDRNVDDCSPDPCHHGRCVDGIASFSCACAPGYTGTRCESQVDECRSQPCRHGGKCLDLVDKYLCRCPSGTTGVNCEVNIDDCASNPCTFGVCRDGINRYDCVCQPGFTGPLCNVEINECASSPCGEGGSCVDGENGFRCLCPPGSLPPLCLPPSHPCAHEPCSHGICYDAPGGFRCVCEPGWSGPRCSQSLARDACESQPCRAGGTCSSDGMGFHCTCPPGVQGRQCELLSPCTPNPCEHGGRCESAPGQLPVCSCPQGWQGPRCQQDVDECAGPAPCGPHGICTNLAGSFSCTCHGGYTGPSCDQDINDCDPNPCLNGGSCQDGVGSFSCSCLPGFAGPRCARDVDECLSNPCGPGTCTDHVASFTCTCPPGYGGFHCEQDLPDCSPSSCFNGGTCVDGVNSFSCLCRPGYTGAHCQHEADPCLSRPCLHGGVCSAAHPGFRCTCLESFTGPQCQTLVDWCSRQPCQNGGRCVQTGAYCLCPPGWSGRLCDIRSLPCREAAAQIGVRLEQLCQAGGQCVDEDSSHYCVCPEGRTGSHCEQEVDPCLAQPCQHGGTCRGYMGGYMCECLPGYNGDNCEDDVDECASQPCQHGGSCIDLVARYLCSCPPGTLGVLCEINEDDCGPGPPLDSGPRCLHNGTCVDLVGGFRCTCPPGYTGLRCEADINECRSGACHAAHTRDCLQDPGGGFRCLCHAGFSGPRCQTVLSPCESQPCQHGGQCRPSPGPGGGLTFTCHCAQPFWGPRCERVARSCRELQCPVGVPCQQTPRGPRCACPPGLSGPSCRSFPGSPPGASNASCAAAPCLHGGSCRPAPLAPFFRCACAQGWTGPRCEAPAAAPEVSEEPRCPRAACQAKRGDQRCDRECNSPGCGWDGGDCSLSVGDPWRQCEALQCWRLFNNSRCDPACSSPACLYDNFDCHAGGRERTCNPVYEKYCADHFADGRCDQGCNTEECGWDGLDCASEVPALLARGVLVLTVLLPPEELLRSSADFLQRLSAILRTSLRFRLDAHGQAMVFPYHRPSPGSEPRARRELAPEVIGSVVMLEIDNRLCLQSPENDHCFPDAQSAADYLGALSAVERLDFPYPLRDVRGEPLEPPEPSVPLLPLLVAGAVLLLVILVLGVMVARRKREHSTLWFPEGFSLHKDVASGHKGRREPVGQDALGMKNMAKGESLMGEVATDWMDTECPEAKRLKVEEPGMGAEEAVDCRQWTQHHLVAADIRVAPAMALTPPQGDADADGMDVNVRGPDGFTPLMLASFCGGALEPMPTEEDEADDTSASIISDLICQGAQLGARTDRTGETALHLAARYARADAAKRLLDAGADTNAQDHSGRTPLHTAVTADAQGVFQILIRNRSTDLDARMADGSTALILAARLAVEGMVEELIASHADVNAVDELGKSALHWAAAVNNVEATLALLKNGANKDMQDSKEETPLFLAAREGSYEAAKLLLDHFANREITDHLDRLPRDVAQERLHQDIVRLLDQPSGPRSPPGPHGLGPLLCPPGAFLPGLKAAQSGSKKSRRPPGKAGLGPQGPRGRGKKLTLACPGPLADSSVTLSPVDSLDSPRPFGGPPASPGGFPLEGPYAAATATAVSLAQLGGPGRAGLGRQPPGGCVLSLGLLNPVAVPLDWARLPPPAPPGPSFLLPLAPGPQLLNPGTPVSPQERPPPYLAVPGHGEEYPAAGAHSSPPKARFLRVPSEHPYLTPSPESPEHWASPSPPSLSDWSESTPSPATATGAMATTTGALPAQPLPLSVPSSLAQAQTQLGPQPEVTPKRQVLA

[20] = probe aEGFR binding to arrayed compounds – biochemical, biotinylated probe, 635/667 nm fluorescence, primary screen (AID 1097); conditions: small-molecule microarray, higher = more signal;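 further: probe is a biotinylated anti-EGFR antibody binding compounds printed on slides; score combines fluorescence near 667 nm and signal to noise of each spot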

SMILES	composite z-score [1]	composite z-score [2]	composite z-score [3]	composite z-score [4]	composite z-score [5]	composite z-score [6]	composite z-score [7]	z-score [8]	composite z-score [9]	composite z-score [10]	composite z-score [11]	z-score [12]	z-score [13]	z-score [14]	composite z-score [15]	z-score [16]	composite z-score [17]	composite z-score [18]	composite z-score [19]	composite z-score [20]
COC(=O)[C@@]1(Cc2ccccc2)[C@@H]2C(=CC(=O)[C@H]2CC(=O)C(=O)N(C)C)CN1C(=O)c1ccccc1	0.152	-0.0069	0.305	1.21	1.39	1.98	1.32	-1.26 (inactive)	0.962	0.113	0.777	-1.06 (inactive)	0.378 (inactive)	-0.251 (inactive)	3.22	0.844 (inactive)	0.262	-0.434	1.06	0.156
CC(=O)NCCCC[C@@H]1NC(=O)[C@H]2C[C@@H](C(=O)NCCCC[N+](C)(C)C)[C@@H](c3cccc(OCCO)c3)N2C1=O	-0.188	1.86	-0.0319	1.23	0.165	0.4	1.14	0.647 (inactive)	0.593	0.24	1.41	-0.369 (inactive)	-1.27 (inactive)	-1.92 (inactive)	1.97	1.08 (inactive)	0.0503	1.81	1.01	0.162
O=C1O[C@H](c2ccccc2)[C@H](c2ccccc2)N2[C@H]1[C@@H](C(=O)Nc1nc3ccccc3s1)[C@]1(C(=O)Nc3ccc(C#CC4(O)CCCCCC4)cc31)[C@H]2c1ccccc1OCCO	-0.411	0.0728	-0.048	1.05	1.23	0.77	1.07	0.435 (inactive)	0.492	-0.0994	1.54	1.87 (inactive)	1.91 (inactive)	3.32 (inactive)	3.08	0.149 (inactive)	-0.118	0.971	1.06	-0.0564
C=CCNC(=O)[C@H]1[C@@H]2C(=O)O[C@@H](c3ccccc3)[C@@H](c3ccccc3)N2[C@@H](c2ccc(O)cc2)[C@]12C(=O)N(C(=O)OCCOC)c1ccccc12	-0.548	0.267	0.0407	1.16	1.05	1.33	1.29	-1.96 (inactive)	0.303	-0.541	1.42	0.734 (inactive)	-0.66 (inactive)	2.39 (inactive)	2.84	0.507 (inactive)	-0.0095	0.537	1	0.0798
O=C1C[C@@](C(=O)NCCN2CCOCC2)(c2ccc([N+](=O)[O-])cc2)[C@@H](c2ccc(CO)cc2I)N1C1CCCCC1	-0.218	-0.0103	-0.0736	0.262	0.64	0.148	1.43	1.21 (inactive)	-0.0352	-0.0717	1.3	-1.9 (inactive)	-2.09 (inactive)	-1.05 (inactive)	2.79	0.685 (inactive)	-0.147	0.914	0.91	-0.0963
O=C1O[C@@H](c2ccccc2)[C@@H](c2ccccc2)N2[C@@H](c3ccc(OCCO)cc3)[C@]3(C(=O)Nc4ccccc43)[C@@H](C(=O)O)[C@H]12	0.161	0.144	-0.0336	1.02	0.381	1.5	1.45	-0.0089 (inactive)	0.0284	-0.407	0.194	0.264 (inactive)	-0.272 (inactive)	-0.219 (inactive)	3.09	0.852 (inactive)	0.176	-0.179	-0.239	0.247
COC(=O)c1ccc([C@H](NC(=O)c2ccco2)[C@]2(C)C[C@H]2C2CCCCC2)cc1	0.685	-0.462	-0.0301	-0.11	0.329	1.12	-0.808	-0.622 (inactive)	0.488	2.5	-1.67	0.0339 (inactive)	0.17 (inactive)	0.605 (inactive)	1.45	-1.49 (inactive)	-0.0986	-0.586	-0.436	-0.192
OCC1CC(c2ccccc2)=NO1 (stereo not given)	-0.315	0.239	-0.0242	0.202	-0.244	-0.584	-0.164	0.557 (inactive)	0.127	0.235	-1.11	-0.248 (inactive)	-0.0256 (inactive)	0.368 (inactive)	-1.3	0.677 (inactive)	-0.119	0.397	-0.473	-0.068
C=C(/C(=C/C[C@H](OC(C)=O)c1cccc(OCCO)c1)c1cnc2ccccc2c1)C(C)C	-0.104	0.21	-0.108	0.459	1.56	0.35	0.914	-0.127 (inactive)	-0.241	-0.0618	0.684	1.9 (inactive)	-0.3 (inactive)	1.35 (inactive)	1.03	0.172 (inactive)	-0.0888	0.608	0.778	0.386
